HttQ103 aggreg – reduces HttQ103-GFP aggregates in PC12 cells | PC12 HttQ103-GFP aggregates, Acumen cytometry, 40 h | Potency, µM (top dose mostly 46.1 µM), usual class: inhibitors | 220,000 tested, 1.1% active; also: nearly all actives have a fitted effect of over 60% in size
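Aggregate formation scored by laser-scanning cytometer (488 excitation, 500–530 emission) in lysed PC12 cells expressing Q103-GFP after 100 nM tebufenozide induction; library tested in dose series, with ATPLite reagent added in the multiplex.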
HTT cytoprotect – cytoprotection in Huntington HTT-Q103 PC12 cell model. PC12 HTT-Q103 induced, cytoprotection, ATP luminescence, 40 h. Potency, µM (titrated, usually from 56.4 µM), usual class: activators. 230,000 tested, 0.14% active. AID 1471; also: nearly all actives have a fitted effect of over 45% in size
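ATP quantification (ATPlite) reports survival of PC12 cells in which tebufenozide, 100 nM final, switches on Htt exon 1 with 103 glutamines linked to GFP; compounds are titrated.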
ALDH1A1 inh – blocks purified human ALDH1A1 activity | P00352 | Purified ALDH1A1, NADH fluorescence, propionaldehyde substrate | Potency, µM (highest dose often 75.3 µM), hits mostly inhibitors | 220,000 tested, 7.3% active | AID 1030; active = well fitted inhibition curve with a large enough effect, not every such curve was filed as active; inconclusive = small, poorly fitted or top-dose-only effect, or another doubt; inactive = no such curve, though single readings can be large or run the other way
IMPase inh – membrane-permeable compound that blocks inositol monophosphatase; CHO-M1 cells, IP1 accumulation, HTRF TR-FRET ratio; inhibition (IP1 accumulation), % at 46.1 µM; 120,000 tested, under 10 active; active = well fitted curve in the direction sought with a large enough effect in the signal ratio, not every such curve was filed as active; inconclusive = small, poorly fitted or top-dose-only effect, or a change in a side signal; inactive = no such curve, though single readings can be large or run the other way; the % refers to the signal ratio;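 also: cells stimulated with carbachol in lithium chloride buffer; higher means more IMPase inhibition seen as more IP1 and lower FRET ratio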
Target sequence (P97697 whole entry, looked up): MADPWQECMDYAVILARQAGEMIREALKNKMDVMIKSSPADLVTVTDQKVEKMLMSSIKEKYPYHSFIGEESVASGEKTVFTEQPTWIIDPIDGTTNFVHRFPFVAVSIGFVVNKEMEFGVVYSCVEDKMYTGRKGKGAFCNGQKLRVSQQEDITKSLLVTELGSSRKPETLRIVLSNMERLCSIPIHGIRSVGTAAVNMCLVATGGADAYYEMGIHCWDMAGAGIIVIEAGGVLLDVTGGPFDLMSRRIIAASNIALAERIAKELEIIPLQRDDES
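Elevated IP1 in lysates lowers TR-FRET signal (665/620 ratio and 620 channel reported). Cells were CHO-M1, given carbachol (50 uM as added) plus 50mM LiCl, pH 7.4, 30 min, 37C; compounds titrated up to 46 uM; AC50 by Hill equation.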
IMPase Li cell – IMPase inhibition in cells with lithium potentiation | CHO-M1 cells, IP1 TR-FRET (IP-One), carbachol + lithium | Potency, µM (highest dose often 59.4 µM), usual class: inhibitors | 210,000 tested, 0.35% active;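 also: IP1 builds up when IMPase is blocked and the TR-FRET signal falls; nearly all actives have a fitted effect of over 50% in size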
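Readout is a homogeneous TR-FRET IP1 immunoassay (Ex 320, Em 665 and 620), where raised cytosolic IP1 lowers signal. Cells were CHO-M1 treated 30 min at 37C with test compounds plus a little lithium; AC50 values came from Hill-equation fitting.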
HPGD block – HPGD (human) dehydrogenase inhibition. purified HPGD, NADH fluorescence kinetic, PGE2 substrate. P15428. 150,000 tested, 4.3% active. Potency, µM, hits mostly inhibitors; active = well fitted inhibition curve with a large enough effect, not every such curve was filed as active; inconclusive = small, poorly fitted or top-dose-only effect, or another doubt; inactive = no such curve, though single readings can be large or run the other way
Target sequence (P15428 whole entry, looked up): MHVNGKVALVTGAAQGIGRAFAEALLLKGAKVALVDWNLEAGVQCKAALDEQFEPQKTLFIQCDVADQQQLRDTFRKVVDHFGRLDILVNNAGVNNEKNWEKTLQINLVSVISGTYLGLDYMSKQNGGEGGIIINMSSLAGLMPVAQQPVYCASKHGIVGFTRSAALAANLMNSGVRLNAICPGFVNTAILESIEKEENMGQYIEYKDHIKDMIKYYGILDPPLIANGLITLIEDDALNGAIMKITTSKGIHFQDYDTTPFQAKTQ
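20 nM HPGD preincubated 15 min at room temperature with compound in 50 mM Tris-HCl pH 8, 0.01% Tween 20. Started with 1 mM NAD+ and 30 uM prostaglandin E2; NADH fluorescence (360/450 nm) read 5 times over 30-s intervals, last minus first.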
Hits are given with their value; . = inactive; ? = inconclusive; / = no result given; [ ] = dose if it differs, or a comment. Only some compounds are listed: those with a hit (about 9.4% of all), similar ones and a draw of the others. Unless noted, calls follow the shape of the dose curve; as a rule, active = well fitted curve in the direction sought with a large enough effect; inconclusive = small, poorly fitted or top-dose-only effect, or another doubt; inactive = no such curve, though single readings can be large; an effect the other way counts as inactive or inconclusive.

SMILES | HttQ103 aggreg | HTT cytoprotect | ALDH1A1 inh | IMPase inh | IMPase Li cell | HPGD block
C=CCNC(=O)N1CCc2nc(CCCC)c3c(c2C1)CO[C@@H](C)C3 | / | .[10 µM] | .[13.5 µM] | / | . | .
C=CC(C)(C)c1[nH]c2ccccc2c1C1=C(O)C(=O)C(c2c[nH]c3c(CC=C(C)C)cccc23)=C(O)C1=O | / | . | ? | . | . | 25µM
CCOC(=O)c1[nH]cnc1C(=O)Nc1cccc(OC)c1 | .[9.22 µM] | .[10 µM] | / | / | / | /
CC1CN(C(=O)COC(=O)c2c(Cl)cccc2Cl)CC(C)O1 (centres undefined) | . | . | . | / | . | /
OCCCCCNc1ncnc2ccccc12 | 7.94µM | .[10 µM] | . | ? | . | .
CCn1c(=S)[nH]c2c(c1=O)C(C)(C)Cc1ccccc1-2 | .[9.22 µM] | ? | . | / | 4.5µM | /
Cc1ccc2c(c1)NCC(C(=O)NC1CCCCC1)O2 (centres undefined) | . | . | . | . | . | 13µM
CCCCC/C=C\C\C=C/C=C/C=C/[C@@H](SCC(NC(=O)CCC(N)C(=O)O)C(=O)NCC(=O)O)[C@@H](O)CCCC(=O)O (some centres undefined) | / | / | . | / | . | .
CC1(C)Oc2cc3c(cc2O1)OC(C)(C)O3 | / | .[10 µM] | .[13.5 µM] | / | / | /
CCCOc1ccc(C(=O)CCNc2ccc(C)c(Cl)c2)cc1 | . | . | 18µM | . | . | .
Cn1c(/C(C#N)=C(\O)c2ccc([N+](=O)[O-])cc2)nc2ccccc21 | . | . | . | / | . | /
[O-]/C(=C(\C(=S)Nc1cccc2ccccc12)[n+]1cccc(CO)c1)c1ccc(Cl)s1 | ? | . | 13µM | / | . | /
N#Cc1c(-c2cccc(F)c2)cc(-c2ccccc2)nc1Br | . | . | . | . | ? | 18µM
CCN1C(=O)c2cccc3c(S(=O)(=O)Nc4nc(C)cs4)ccc1c23 | . | .[0.074 µM] | 3.5µM | . | . | .
COc1ccc(C(=O)N2CCC3(CCCN(Cc4nccs4)C3)CC2)cc1 | / | . | . | / | . | .
O=C1C(Cl)=C(Nc2ccc(O)cc2)C(=O)c2ccccc21 | ? | .[10 µM] | / | / | / | /
O=C(CCc1n[nH]c(=O)[nH]c1=O)N1CCCCC1 | . | . | 4.47µM | . | . | .
Cc1nc(NCC2CCCO2)c2nnn(Cc3ccccc3)c2n1 (centres undefined) | . | . | 22.4µM | . | . | .
CC(C)=CCOc1ccc(/C=C/C(=O)c2ccc(OCC=C(C)C)cc2OCC(=O)O)cc1 | . | ? | . | / | . | 11.2µM
NC(=O)c1ccc(-n2c(CCC(=O)O)ccc2-c2cccs2)cc1 | . | . | 3.2µM | / | . | /
O=C(NC1CCCCC1)C1CCCN(c2nnnn2-c2ccccc2)C1 (centres undefined) | . | . | 10µM | . | . | .
Cc1ccc(NC(=O)CCn2c(=S)oc3ccccc32)cc1 | . | . | . | / | . | /
COc1cccc(N(C)C(=S)Oc2ccc3c(c2)CCCC3)n1 | . | . | / | / | / | /
CCOC(=O)C1C(=O)C=C(c2ccc(C)cc2)CC1c1ccccc1 (centres undefined) | .[9.22 µM] | . | . | / | . | /
CS(=O)(=O)OCC(O)C(O)COS(C)(=O)=O (centres undefined) | . | . | / | / | / | /
O=C(Cn1cnc2c(oc3ccccc32)c1=O)N1CCCc2ccccc21 | . | .[0.074 µM] | 20µM | . | . | .
CN1CCCC2(CCN(C(=O)c3cccc(F)c3)CC2)C1 | / | . | . | / | . | .
O=C(Nc1ccc(F)cc1F)Nc1ccc(F)cc1F | .[9.22 µM] | .[10 µM] | . | / | . | /
O=C(Nc1ccc2oc(=O)ccc2c1)c1cc2ccccc2o1 | . | .[10 µM] | . | . | . | ?
CC(=O)N(c1ccccc1)C1CCCC1 | . | .[10 µM] | . | / | . | .

Screening results (PubChem BioAssay)
